Laboratory results reported in PubChem BioAssay AID1159580 (chemical genetic matrix, 2015).
Where “and” joins values, the source holds several entries; their conditions need not be identical. Identical values can stand only once. About 2,000 (36%) of roughly 5,500 compounds were called active. Inconclusive results (about 18%) are left out. Rule as the data show it: active = normalized growth mostly below about 0.91 (no sharp cut-off); inconclusive = no clear call, values can overlap the other calls; inactive = mostly above about 0.92. The list shows a part of the results.

Assay: chemical genetic growth profiling, strain panel (AID 1159580);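 also: tested at 20 µM; growth read once vehicle control cultures reached saturation at 30 °C; 1 = growth at the plate median or of vehicle wells; lower values mean less growth of the strain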
Details: S. cerevisiae deletion strains, growth OD

Measured: normalized growth

C=CCN1CC[C@]23c4c5ccc(O)c4OC2C(=O)CC[C@@]3(O)[C@H]1C5 (stereo partly specified)
inactive: locus YAL013W, strain DEP1, active compounds read low 1.01 | locus YAL021C, strain ccr4, active compounds read low 0.935 | locus YAL026C, strain drs2, active compounds read low 0.979 | locus YAL030W, strain snc1, active compounds read low 0.974 | locus YBL061C, strain skt5, active compounds read low 0.978 | locus YBR009C, strain hhf1, active compounds read low 0.987 | locus YBR021W, strain FUR4, active compounds read low 1.01 | locus YBR023C, strain chs3, active compounds read low 0.972 | locus YBR171W, strain sec66, active compounds read low 0.974 | locus YBR229C, strain ROT2, active compounds read low 1 | locus YBR231C, strain swc5, active compounds read low 0.969 | locus YBR279W, strain paf1, active compounds read low 0.955 | locus YCL011C, strain gbp2, active compounds read low 0.941 | locus YCL016C, strain dcc1, active compounds read low 0.986 | locus YCL029C, strain bik1, active compounds read low 0.996 | locus YCL061C, strain MRC1, active compounds read low 0.979 | locus YCL069W, strain vba3, active compounds read low 0.946 | locus YCR088W, strain abp1, active compounds read low 0.98 | locus YDL005C, strain med2, active compounds read low 0.943 | locus YDL035C, strain GPR1, active compounds read low 1.02 | locus YDL040C, strain nat1, active compounds read low 0.967 | locus YDL074C, strain BRE1, active compounds read low 1.05 | locus YDL101C, strain DUN1, active compounds read low 1.02 | locus YDL134C, strain PPH21, active compounds read low 1 | locus YDL185W, strain tfp1, active compounds read low 1.01 | locus YDL192W, strain arf1, active compounds read low 0.988 | locus YDR001C, strain nth1, active compounds read low 0.971 | locus YDR069C, strain doa4, active compounds read low 0.943 | locus YDR101C, strain arx1, active compounds read low 0.989 | locus YDR137W, strain rgp1, active compounds read low 0.959 | locus YDR150W, strain NUM1, active compounds read low 1 | locus YDR159W, strain sac3, active compounds read low 0.962 | locus YDR162C, strain NBP2, active compounds read low 1.01 | locus YDR195W, strain ref2 0.955 | locus YDR297W, strain sur2, active compounds read low 0.962 | locus YDR318W, strain mcm21, active compounds read low 1 | locus YDR334W, strain swr1, active compounds read low 0.95 | locus YDR335W, strain msn5, active compounds read low 0.974 | locus YDR388W, active compounds read low 1 | locus YDR392W, strain spt3, active compounds read low 0.877 | locus YDR502C, strain sam2, active compounds read low 0.984 | locus YEL003W, strain gim4, active compounds read low 0.936 | locus YEL037C, strain rad23, active compounds read low 0.954 | locus YEL061C, strain CIN8 (second series), active compounds read low 0.962 | locus YEL061C, strain CIN8, active compounds read low 1.01 | locus YER015W, strain faa2, active compounds read low 0.97 | locus YER016W, strain bim1, active compounds read low 0.972 | locus YER110C, active compounds read low 0.992 | locus YER111C, strain swi4, active compounds read low 0.97 | locus YER155C, strain BEM2 (second series), active compounds read low 0.979 | locus YER155C, strain BEM2, active compounds read low 1.01 | locus YER167W, strain BCK2, active compounds read low 0.989 | locus YFR010W, strain ubp6, active compounds read low 0.953 | locus YGL078C, strain dbp3, active compounds read low 1 | locus YGL086W, strain mad1, active compounds read low 0.993 | locus YGL167C, strain pmr1, active compounds read low 0.961 | locus YGL173C, strain kem1, active compounds read low 0.971 | locus YGL227W, strain vid30, active compounds read low 0.97 | locus YGL240W, strain doc1, active compounds read low 0.961 | locus YGL248W, strain PDE1, active compounds read low 1.01 | locus YGL253W, strain hxk2, active compounds read low 0.974 | locus YGR078C, strain PAC10, active compounds read low 1.03 | locus YGR135W, strain pre9, active compounds read low 0.99 | locus YGR229C, strain SMI1, active compounds read low 1 | locus YGR252W, strain gcn5, active compounds read low 0.997 | locus YHR013C, strain ard1, active compounds read low 0.926 | locus YHR027C, strain rpn1, active compounds read low 0.97 | locus YHR030C, strain SLT2, active compounds read low 1 and 0.989 | locus YHR079C, strain IRE1 (second series), active compounds read low 1 | locus YHR094C, strain hxt1, active compounds read low 1 | locus YHR129C, strain ARP1, active compounds read low 1.01 | locus YHR142W, strain chs7, active compounds read low 0.946 | locus YHR200W, strain rpn10, active compounds read low 0.998 | locus YIL066C, strain RNR3, active compounds read low 1.01 | locus YIL073C, strain SPO22, active compounds read low 1.02 | locus YIL125W, strain kgd1, active compounds read low 0.997 | locus YIR030C, strain dcg1, active compounds read low 0.997 | locus YJL092W, strain hpr5, active compounds read low 0.957 | locus YJL095W, strain BCK1 (second series), active compounds read low 0.978 | locus YJL095W, strain BCK1, active compounds read low 1.02 and 1 | locus YJL115W, strain asf1, active compounds read low 0.957 | locus YJL129C, strain trk1, active compounds read low 0.917 | locus YJL134W, strain LCB3, active compounds read low 1.01 | locus YJL154C, strain vps35, active compounds read low 0.971 | locus YJL164C, strain tpk1, active compounds read low 0.984 | locus YJL166W, strain qcr8, active compounds read low 0.959 | locus YJL168C, strain set2, active compounds read low 1 | locus YJL187C, strain SWE1 (second series), active compounds read low 1.03 | locus YJL187C, strain SWE1, active compounds read low 0.964 | locus YJR043C, strain POL32, active compounds read low 1.03 | locus YJR066W, strain TOR1, active compounds read low 0.949
